CtBP-E1A blk – blocks the CtBP interaction with E1A | AlphaScreen GST-E1A/His-CtBP binding, 1536-well; hits give low values | activity change, % (concentration not given with the values) | 0.49% of 340,000 active | AID 651724; in the data active = activity change below about -65%; inconclusive = mostly about -30% to -63%
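Protein mix (5X: 125 nM each GST-E1A, His-CtBP) was incubated with pinned compound 2 h at 37 deg C in dark, in 50 mM Tris pH 8.0 buffer with 300 mM NaCl. Glutathione donor and nickel acceptor beads followed; AlphaScreen signal read after 1 h.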
TDP1 inh – blocks human tyrosyl-DNA phosphodiesterase 1; Potency, µM (doses to about 130 µM), inactives show top-dose activity change, negative = inhibition, actives largely listed as inhibitors; recombinant TDP1, AlphaScreen DNA substrate cleavage; Q9NUW8; 0.28% of 350,000 active; note: potency is the fitted concentration of half-maximal effect; nearly all actives have a fitted effect of over 40% in size
Target sequence (Q9NUW8 whole entry, looked up): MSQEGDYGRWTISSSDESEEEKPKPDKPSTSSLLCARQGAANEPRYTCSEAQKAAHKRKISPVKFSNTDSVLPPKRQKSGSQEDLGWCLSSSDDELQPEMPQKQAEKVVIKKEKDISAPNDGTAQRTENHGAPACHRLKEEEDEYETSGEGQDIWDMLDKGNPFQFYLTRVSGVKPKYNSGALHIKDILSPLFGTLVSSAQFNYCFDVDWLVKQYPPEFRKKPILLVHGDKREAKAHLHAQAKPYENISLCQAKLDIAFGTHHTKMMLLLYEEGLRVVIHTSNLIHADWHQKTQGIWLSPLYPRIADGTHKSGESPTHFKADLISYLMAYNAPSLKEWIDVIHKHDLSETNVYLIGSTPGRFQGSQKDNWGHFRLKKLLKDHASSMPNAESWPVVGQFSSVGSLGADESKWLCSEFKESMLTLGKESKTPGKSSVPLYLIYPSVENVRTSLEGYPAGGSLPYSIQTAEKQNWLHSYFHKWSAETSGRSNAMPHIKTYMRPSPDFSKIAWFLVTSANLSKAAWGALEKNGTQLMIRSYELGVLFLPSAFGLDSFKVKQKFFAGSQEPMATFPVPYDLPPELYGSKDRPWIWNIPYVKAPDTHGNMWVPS
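AlphaScreen read-out: signal falls as enzyme removes the 3' tyrosine-FITC from a 5'-biotinylated DNA oligo (15 nM, 5 min, RT). Enzyme was E. coli-made recombinant Tdp1 at 1 nM, exposed to compound for 15 min beforehand; beads 10 ug/ml, 10 min.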
Six1-Eya2 blk – Six1/Eya2 interaction inhibition; Q15475+O00167; AlphaScreen GST-Six1/His-Eya2 binding, biochemical; hits give low values; activity change, % (concentration not given with the values); 0.56% of 360,000 active; AID 651725; in the data active = activity change below about -65%; inconclusive = mostly about -30% to -63%
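Homogeneous AlphaScreen proximity assay pairing GST-Six1 with His-tagged Eya2 (added as 5X mix: 250 nM and 500 nM) in 50 mM Tris pH 8.0, 300 mM NaCl, 1 mM TCEP. Glutathione donor and nickel acceptor beads; 1 h, 37 °C, dark.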
TDP1 cell CPT – DT40-hTDP1 cell growth loss with CPT; Potency, µM (series often up to 46.2 µM), without a hit: at the highest dose activity change, negative = growth inhibition, actives largely listed as inhibitors; 12% of 420,000 active; AID 686979; chicken DT40 Tdp1-/-;hTDP1 cells + 20 nM CPT, ATP luminescence, 48 h; note: potency is the fitted concentration of half-maximal effect; nearly all actives have a fitted effect of over 55% in size
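Cell growth measured by CellTiter-Glo luminescence after a minimum 48 h, 37 C compound exposure with 20 nM CPT in Tdp1-knockout DT40 cells stably expressing hTDP1, seeded 400/well; qHTS titration format.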
IL1B secr inh – inflammasome signaling inhibition, IL-1 beta readout; activity change, % at 57.5 µM; THP-1 LPS/ATP IL-1B secretion, AlphaLISA, 16 h; hits give low values; AID 743279; 4.7% of 360,000 active; in the data active = activity change below about -50%; inconclusive = mostly about -30% to -49%
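Secreted IL-1B measured by AlphaLISA bead assay after 16 h compound exposure of THP-1 cells; compounds (final up to 57.5 uM) added 1 h before LPS (250 ng/mL) and ATP (1.25 mM) stimulation; lower signal means less secretion.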
DT40 TDP1 no CPT – qHTS for Inhibitors of human tyrosyl-DNA phosphodiesterase 1 (TDP1): qHTS in cells in absence of CPT | DT40 Tdp1-/- hTDP1 cells, no CPT, ATP luminescence, 48 h | AID 686978, 2013 | Potency, µM (titrated, usually from 46.2 µM), without a hit: top-dose activity change, negative = growth inhibition, actives largely listed as inhibitors | 15% of 420,000 active; note: potency is the fitted concentration of half-maximal effect; nearly all actives have a fitted effect of over 55% in size
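DT40 Tdp1-/-;hTDP1 cells, no CPT (DMSO vehicle only), 400 cells/well; compounds pin-transferred; ≥48 hr, 37 °C; CellTiter-Glo 30 min RT dark, luminescence read.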
* hit, by the source's call; i = inactive; ? = inconclusive; · = no result shown; [ ] = another dose, or the depositor's remark. In the library only some 18% were active in any assay of this set; here they are far more common. Unless noted, calls come from the whole dose curve; as a rule, active = well fitted curve in the direction sought with a large enough effect; inconclusive = small, poorly fitted or top-dose-only effect, or another doubt; inactive = no such curve, though single readings can be large; an effect the other way counts as inactive or inconclusive. % is set by controls: 0 for no effect and ±100 for the full control effect.

SMILES | CtBP-E1A blk | TDP1 inh | Six1-Eya2 blk | TDP1 cell CPT | IL1B secr inh | DT40 TDP1 no CPT
C[C@@H]1C(c2ccccc2)=NN(c2ccc(Br)cc2)[C@H]1C(=O)N1CCOC1=O | 42 | -8%[56.1 µM] | 34 | -28% | ? | ?
Cc1ccc(-n2ncc(C(=O)N3CCCCC3)c2C2CCN(C(=O)OC(C)(C)C)CC2)c(C)c1 | · | 5% | · | ? | · | ?
COc1cccc(-c2ccc(NC(=O)C3CCCN(Cc4cnn(C(C)C)c4)C3)cc2)c1 (stereo not given) | -26 | 6%[56.1 µM] | -15 | 23µM* | -79* | ?
CCC1Sc2ccc(S(=O)(=O)Nc3cc(OC)cc(OC)c3)cc2NC1=O (stereo not given) | · | 3% | 2 | 16µM* | 33 | ?
CCNc1nc(NCC)nc(N/N=C(\C)c2ccc(OC)cc2)n1 | · | 2% | -5 | ? | -16 | ?
Cc1c2cccn2cc[n+]1C | -1 | 6% | 9 | -1% | -1 | 1%
CCCCCCN1C[C@H](n2cc(C3CC3)nn2)[C@@H](O)C[C@@H]1c1ccc(C)cc1 | 3 | · | -1 | 21µM* | -5 | 12µM*
COc1cc(/C=N/NC(N)=S)cc(Br)c1OCc1ccccc1F | 0 | 3% | -10 | 6.5µM* | 32 | 6.5µM*
Nc1cccc(NC(=O)CCC(=O)NCc2ccco2)c1 | 5 | 3% | -1 | 7% | 4 | -3%
CC1CCN(CC(=O)Nc2ccccc2C#N)CC1 | 0 | 6% | -10 | -21% | 0 | ?
Cc1ccc(CN2C(=O)c3ccccc3C2c2nnnn2-c2ccc3c(c2)OCCO3)cc1 (stereo not given) | 4 | · | 1 | ? | 9 | 16µM*
CCOc1cc2c(cc1OCC)C(c1ccccc1)N(c1ccccc1)C(=O)C2 (stereo not given) | -5 | 8% | 0 | 16µM* | -18 | 16µM*
Cc1cc(=O)c2c(o1)C(=O)c1occc1C2=O | 0 | · | -29 | 18µM* | 0 | 15µM*
O=C(CCc1nnc(-c2ccc(-c3ccccc3)cc2)o1)N1CCCCC1 | 1 | · | 2 | ? | -1 | 21µM*
CC1(c2ccc3ccccc3c2)NC(=O)N(CC(=O)N2CCN(c3ccccc3O)CC2)C1=O (stereo not given) | -28 | 7% | 6 | ? | i | 13µM*
O=C(Nc1c2ccccc2nc2ccccc12)C(Cl)(Cl)Cl | 7 | 6% | 6 | 16µM* | ? | 23µM*
CCCCCOc1ccccc1C(=O)NCCCC(=O)O | -7 | 5% | 8 | -20% | 16 | -18%
COc1ccccc1CNC(=O)c1ccc2nc3[nH]c4ccccc4c3nc2c1 | 0 | -3% | -28 | ? | -53* | 8.2µM*
Nc1c(N(CCC2=CCCCC2)C(=O)c2ccccc2F)c(=O)[nH]c(=O)n1Cc1ccccc1 | 1 | -10% | 6 | ? | 13 | -25%
COc1ccc(-c2c(C)nn3c(N4CCC5(CC4)OCCO5)cc(C)nc23)cc1OC | -1 | 7% | 2 | -21% | -24 | -25%
COc1ccc(OC)c(NC(=O)c2c(NCc3cccs3)sc3c2CCCCC3)c1 | · | 9% | · | 23µM* | · | ?
Cc1ccn2c(Nc3ccccc3C)c(-c3ccccc3)nc2c1 | · | 5% | · | 21µM* | · | ?
Cc1cc(-n2nnc3ccccc32)nc2ccccc12 | 5 | -2% | 4 | -8% | 25 | -19%
CC1(C(=O)NS(=O)(=O)c2cccc(F)c2)CCN1C(=O)c1ccccc1CCc1ccccc1 (stereo not given) | 32 | · | 25 | ? | 0 | -28%
CC1(C)C(=O)Nc2ccccc2N1C(=O)COC(=O)c1cccc(O)c1 | 0 | -10% | -2 | ? | -22 | ?
SMILES | CtBP-E1A blk | TDP1 inh | Six1-Eya2 blk | TDP1 cell CPT | IL1B secr inh | DT40 TDP1 no CPT
COc1ccc(/C=N/NC(=O)c2cccc([N+](=O)[O-])c2)cc1OC(=O)c1ccccc1 | -19 | 8% | -18 | 16µM* | 55 | 15µM*
COC(=O)c1cc(NC(=O)CCc2c(C)nc3cc(-c4ccccc4)nn3c2C)cc(C(=O)OC)c1 | · | 1% | · | 7% | · | 1%
COc1ccc(CCNC(=O)C(=O)NCc2ccc(C(C)C)cc2)cc1OC | 8 | 0% | -1 | ? | 47 | ?
CCc1nnc2c(Nc3cccc(F)c3)nc3ccc(C(=O)c4ccccc4)cc3n12 | · | -2% | · | 6.5µM* | · | 2.9µM*
Cc1oc2ncnc(N3CCCCC3)c2c1C(=O)N1CCN(c2ccc(Cl)cc2)CC1 | · | -1% | · | -19% | · | ?
CCOc1ccc(-c2c(C(=O)N/N=C/c3ccc(C)cc3)nnn2-c2nonc2N)cc1 | · | · | -2 | 1.6µM* | 10 | ?
Cn1cccc1C(=O)N1CCC[C@@]2(CCN(c3ccccc3)C2)C1 | · | · | · | ? | · | 26µM*
COc1cc(NC(=O)N2CCc3c(sc4c3CCCC4)C2c2ccccc2)cc(OC)c1OC (stereo not given) | · | 1% | · | 10µM* | · | 21µM*
CCOC(=O)c1ccc(NC(=S)N(CCCN2CCCC(C)C2)Cc2cccs2)cc1 (stereo not given) | -4 | 2% | -10 | ? | -81* | 26µM*
C[C@@H]1C[C@H](O)c2cc(Cl)ccc2N1 | 0 | 4% | 0 | -7% | 25 | -11%
O=C(N[C@@H](Cc1ccccc1)C(=O)N1CCN(S(=O)(=O)c2ccc(F)cc2)CC1)c1ccco1 | -5 | 1% | 0 | 15µM* | 6 | 21µM*
CC1CN(C(=O)c2ccccc2)OC(c2ccc3c(c2)OCO3)O1 (stereo not given) | 13 | 4% | 2 | -2% | 12 | -12%
c1ccc2c(C[C@@H]3CNCCN3CCC34CC5CC(CC(C5)C3)C4)cccc2c1 | 0 | 3% | -3 | 18µM* | 10 | ?
COc1ccccc1CC(=O)Nc1nc(-c2ccc(F)c(F)c2)cs1 | -3 | 7% | 6 | ? | ? | ?
O=C(Cn1ncc(Cl)c(Cl)c1=O)c1ccc(Cl)cc1 | 6 | 4%[56.1 µM] | -10 | 2.9µM* | -68* | 2.6µM*

Assay outcomes (PubChem BioAssay)
